VDR inh: vitamin D3 receptor (human) inhibition; P11473; VDR-SRC2-3 peptide fluorescence polarization, 2 h; Potency, µM, most hits filed as inhibitors; 0.93% of 400,000 active; AID 504847
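Signal is fluorescence polarization, reporting how far test compounds block the interaction of VDR with the SRC2-3 coregulator peptide after a 2 h room-temperature incubation.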
Sfp inh: inhibitors of Bacillus subtilis Sfp phosphopantetheinyl transferase. Q9F4F7. 3.5% of 310,000 active. Potency, µM, usual class: inhibitors. Biochemical Sfp PPTase activity, qHTS;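 also: the enzyme is Sfp with the accession as filed and its product quenches rhodamine fluorescence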
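Sfp 15 nM + cpd, 15 min RT; start w/ rhodamine-CoA 5 uM, BHQ-2-YbbR 12.5 uM (final); 50 mM Hepes pH 7.6, 10 mM MgCl2, 0.01% NP-40, 0.01% BSA; read 525/598 nm at 0 and 30 min.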
PLK1 PBD block: PLK1 (human) polo-box domain binding inhibition. 2.8% of 360,000 active. P53350. Plk1 PBD binding of FITC phosphopeptide, fluorescence polarization. Potency, µM, hits mostly inhibitors; also: series mostly up to about 57 µM; nearly all actives have a fitted effect of over 65% in size
Target sequence (P53350 whole entry, looked up, the tested form may be a part): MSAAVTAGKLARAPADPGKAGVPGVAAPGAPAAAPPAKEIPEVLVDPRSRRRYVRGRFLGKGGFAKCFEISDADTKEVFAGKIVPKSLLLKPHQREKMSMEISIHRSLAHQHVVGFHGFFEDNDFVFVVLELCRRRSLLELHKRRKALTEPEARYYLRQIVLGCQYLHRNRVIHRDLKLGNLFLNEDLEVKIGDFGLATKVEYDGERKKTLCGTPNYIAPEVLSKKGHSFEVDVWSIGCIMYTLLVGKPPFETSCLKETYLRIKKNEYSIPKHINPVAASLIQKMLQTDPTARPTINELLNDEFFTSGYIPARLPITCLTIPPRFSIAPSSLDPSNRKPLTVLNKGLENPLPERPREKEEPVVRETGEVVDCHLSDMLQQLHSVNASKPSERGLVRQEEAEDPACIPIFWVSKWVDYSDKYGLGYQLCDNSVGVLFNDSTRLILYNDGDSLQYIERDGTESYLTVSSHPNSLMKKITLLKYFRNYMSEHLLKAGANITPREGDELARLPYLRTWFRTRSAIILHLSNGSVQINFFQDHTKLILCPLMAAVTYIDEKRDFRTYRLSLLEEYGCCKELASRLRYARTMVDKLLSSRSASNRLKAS
12-LOX inh: inhibitors of human 12S-lipoxygenase ALOX12. P18054. purified 12hLO, xylenol orange hydroperoxide absorbance. Potency, µM (highest dose often 108 µM), hits mostly inhibitors. 1.1% of 580,000 active. AID 1671190
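Purified human 12hLO (150 nM final) in 25 mM Hepes, 0.01% Triton X-100, pH 7.0 was preincubated 15 min at room temperature with compound. Then 40 uM arachidonic acid was added, 30 min. Hydroperoxide was read by Fe-XO absorbance ratio 573/405 nm.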
Hits are given with their value; . = inactive; ? = inconclusive; / = no result given; ! = a repeat was not active. This is a sample that favours compounds with a hit; in the whole collection about 4.2% have one here. Calls follow the shape of the dose curve; as a rule, active = well fitted curve in the direction sought with a large enough effect; inconclusive = small, poorly fitted or top-dose-only effect, or another doubt; inactive = no such curve, though single readings can be large; an effect the other way counts as inactive or inconclusive.

SMILES	VDR inh	Sfp inh	PLK1 PBD block	12-LOX inh
O=C(NCCN1CCN(c2ccccc2)CC1)c1ccccc1F	.	.	24µM	?
COc1cc2[nH]c(=S)n(Cc3ccc(C)cc3)c(=O)c2cc1OC	.	56.2µM	.	.
Clc1cccc(Oc2cnc3ccccc3n2)c1	.	.	.	.
N#Cc1cc([N+](=O)[O-])c(-n2nnc3ccccc32)c([N+](=O)[O-])c1	?	.	10.6µM	/
CC/C(=N/OC(=O)c1cccc(C)c1)C(=O)c1cccs1	.	.	.	.
COc1ccc(CNS(=O)(=O)c2ccc(N3CCCC3)cc2Br)cc1	?	/	24µM	?
Cc1cccc(C(=O)N[C@H](C(=O)Nc2ncc(C)s2)C(C)C)c1	.	.	.	.
Cc1nnc(C)n1/N=C/c1ccccc1	.	.	.	.
COc1ccc(/C=N/Nc2ccccn2)cc1O	.	50.1µM	.	.
CCCNC(=O)c1nn2c(C(F)(F)F)cc(-c3ccccc3)nc2c1Br	.	.	.	.
CC(C)c1ccc(NC(=O)CCS(=O)(=O)c2ccc3c(c2)CC(=O)N3C)cc1	.	/	/	.
Fc1cnc(Cl)nc1NC1CCCCC1	?	.	21µM	.
Cc1ccc(/C=C2\SC(N3CCN(C(c4ccccc4)c4ccccc4)CC3)=NC2=O)o1	?	3.98µM	.	3.55µM
CCOC(CN=c1nc(N(C)C)ss1)OCC	?	/	6.7µM	18µM
NC(=O)CC(NSc1ccccc1[N+](=O)[O-])C(=O)O (centres undefined)	?	50.1µM	3.77µM	?
CN1C(=O)/C(=C/c2ccc(-c3ccccc3[N+](=O)[O-])o2)SC1=Nc1ccc(Cl)c(C(=O)O)c1	?	14µM	27µM	?
C=CCn1c(CCCOc2ccc(Cl)cc2Cl)n[nH]c1=S	.	.	.	?
CCOc1cc(/C=C2/C(=O)N(c3ccccc3)N=C2C)ccc1OC(=O)c1ccco1	?	?	1.5µM	.
CC(=O)Nc1nc2n(n1)C(c1ccc(Cl)cc1)C=C(C)N2 (centres undefined)	.	56µM	.	.
O=C1S/C(=C\C=C\c2ccco2)C(=O)N1c1ccc(O)cc1	.	?	.	40µM
OCc1ccccc1O	.	.	/	.
COC(=O)Nc1ccccc1C(=O)N1CCCCC1	.	.	.	.
c1ccc2sc(SSc3nc4ccccc4s3)nc2c1	.	56µM	/	5µM
CCn1c(CSCc2ccc(Cl)cc2)n[nH]c1=S	.	.	.	?
COc1ccc(-c2cnc(NCc3ccc(C)cc3)n2C)cc1	.	/	/	?
SMILES	VDR inh	Sfp inh	PLK1 PBD block	12-LOX inh
CC1CCCC2(C1)NC(=S)N(c1ccccc1)N2 (centres undefined)	?	50.1µM	.	?
O=C1NC[C@@H](CCCCN2C[C@H](Cc3ccc(O)cc3)N(CC3CCCCC3)C(=O)C2=O)N(CC2CCCCC2)C1=O	/	/	.	22µM
Cc1ccc(-c2csc(N)n2)s1	?	35µM	.	?
CCc1ccc(C(=O)NNc2ccc(C)c(Cl)c2)cc1	?	.	.	15.8µM
ON/C=N/C(=S)Nc1ncc(C(F)(F)F)cc1Cl	.	.	.	.
O=C(COc1ccc([N+](=O)[O-])cc1)Nc1ccc2c(c1)nc1n2CCOC1	?	.	3µM	.
O=C(O)c1ccc(/C=N/Nc2cccc(C(F)(F)F)c2)cc1	.	.	?	45µM
COc1ccc(-c2nc3ccc(C(=O)NCCCN4CCOCC4)cc3nc2-c2ccc(OC)cc2)cc1	.	56µM	.	?
FC(F)Oc1ccc(NC(=S)Nn2cnnc2)cc1	?	22.4µM	6.7µM	?
Cc1ccc(NC(=O)c2sc(-n3nc(C)c(Cc4ccc5c(c4)OCO5)c3C)nc2C)cc1C	.	/	/	.
Cc1cccc(OC(C)C(=O)Nc2ccc(S(=O)(=O)N3CCCC3)cc2)c1 (centres undefined)	.	.	.	.
CC(=O)c1ccc(-c2nc3ccccc3n2C)o1	.	40µM	.	.
CN1C(=O)c2ccc(NC(=S)NC(=O)C(C)(C)C)cc2C1=O	.	35.5µM	.	?
CSc1nnc(-c2cc3c(s2)-c2ccccc2CC3)o1	.	18µM	.	.
CCCNS(=O)(=O)c1ccc(CCC(=O)N2CCCCC2)cc1	?	.	24µM	.
COc1ccc(NC(=O)CO/N=C2/CCCc3nonc32)c(OC)c1	.	.	.	.
CC(=O)N1CCN(CC(=O)Nc2sccc2C#N)CC1	.	.	24µM	.
Cn1c(SCC(=O)N/N=C/c2ccco2)nc2ccccc21	.	.	.	.
CCCCOc1cccc(C2C(C(=O)c3ccc(C)o3)=C(O)C(=O)N2c2nnc(C)s2)c1 (centres undefined)	.	50µM	?	?
Cc1n[nH]c(=S)n1/N=C/c1ccccc1OCc1ccc(Cl)cc1	.	50µM	.	?
CC1CCCC2(C1)NC(=S)c1c(sc3c1CCCC3)N2 (centres undefined)	40µM	6.3µM	5.3µM	.
CCCCOC(=O)C1=C(C)N(C)C(=O)NC1c1cc2c(cc1Br)OCO2 (centres undefined)	/	/	.	.
O=[S+]([O-])(Nc1ccccc1)c1ccc2c(c1)OCCN(Cc1cocn1)C2	/	/	/	.
Cc1ccc(/C=N/NC(=O)c2ccc(N(C)S(=O)(=O)c3ccccc3)cc2)cc1	.	.	.	.
Cc1nn(CCCC(=O)Nc2sc3c(c2C#N)CCC3)c(C)c1[N+](=O)[O-]	?	?	29.9µM	?
SMILES	VDR inh	Sfp inh	PLK1 PBD block	12-LOX inh
O=C1/C(=C\c2ccc(O)c(O)c2)N=C2CCCCCN12	.	56µM	.	.
Cn1c(=O)c2c(nc(Oc3ccc(F)cc3F)n2Cc2ccccc2F)n(C)c1=O	/	/	/	.
Cc1nc(SCc2cccc(C(=O)O)c2)nc2c1CCCC2	.	.	26.7µM	.
Cc1cccc(-c2nsc(SCC(=O)Nc3ccc4c(c3)OCO4)n2)c1	.	.	.	.
CC(C)c1nnc(NC(=O)CCS(=O)(=O)Cc2ccccc2)s1	.	?	?	?
COc1ccc(C(=O)Nc2c3c(nn2C(C)(C)C)CS(=O)(=O)C3)cc1OC	.	.	.	.
CC(C)Cc1cc(-c2nn3c(-c4cccs4)nnc3s2)n(C)n1	/	/	/	.
CCOc1ccc(-c2nnc(N(CC)C(=O)C3CCC3)s2)cc1	.	40µM	?	.
CC(=O)c1ccc(NC(=O)C(Cc2ccccc2)n2cccc2)cc1 (centres undefined)	?	.	13.4µM	.
Cc1ccc(C2C(C#N)=C(N)SC(N)=C2C#N)o1	/	12.6µM	/	/
Cc1sc(/N=C/c2ccc(C(C)(C)C)cc2)c(C#N)c1C	/	/	/	.
O=c1[nH][nH]c2c1[C@H](CCc1cccc(Cl)c1)O[C@H](C1CC1)C2	/	/	.	.
CC(=O)NC(CC(=O)N1CCN(C(C)=O)CC1)c1ccccc1 (centres undefined)	.	.	.	?
COc1ccccc1NCC(=O)N1CCN(S(=O)(=O)c2ccccc2)CC1	.	/	.	.
CC(=O)N(CCc1cccc(C)c1)Cc1cc2cc(C)ccc2[nH]c1=O	.	.	.	.
COc1ccc(N2CCC(CNC(=O)Nc3ccc(OC)cc3OC)C2)cc1 (centres undefined)	.	.	.	?
CCc1nnc(NC(=O)CSc2nccn2-c2cccc(C)c2C)s1	.	?	.	.

From PubChem
